Test results published in PubChem BioAssay (NCI).
About 79,000 compounds went through this panel and 15% of them were active in at least one assay; those are over-represented in the sample as a whole. Values without a mark were called inactive. The source made the active and inactive calls. No stated cut-off is given here; in the data, active means growth inhibition above about 70%; inactive means the rest.

Experiments:
[1] = NCI Yeast Anticancer Drug Screen. Data for the rad50 strain (AID 155);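 further: 0% = growth of vehicle-only cultures of the same strain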; conditions: S. cerevisiae rad50 strain growth inhibition, hits give high values
In short: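 Relative growth inhibition (compound vs vehicle) was measured in yeast with a defined repair-gene alteration.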

[2] = NCI Yeast Anticancer Drug Screen. Data for the mec2-1 strain (AID 157); conditions: S. cerevisiae mec2-1 strain, hits give high values
In short: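 Growth inhibition is read against vehicle-treated controls after compound exposure of the mec2-1 yeast strain, which is defective in DNA damage repair or cell cycle control.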

[3] = NCI Yeast Anticancer Drug Screen. Data for the sgs1 mgt1 strain (AID 161);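 further: 0% = growth of cultures given vehicle only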; conditions: S. cerevisiae sgs1 mgt1 strain, hits give high values
In short: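 This yeast growth screen uses a strain with defined DNA-repair lesions; compound-treated growth is compared with vehicle-treated growth.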

[4] = NCI Yeast Anticancer Drug Screen. Data for the cln2 rad14 strain (AID 165);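 further: 0% = growth equal to vehicle treated cultures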; conditions: S. cerevisiae cln2 rad14 strain, hits give high values
In short: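 Growth inhibition, relative to vehicle-treated controls, is the read-out. The test organism is a yeast strain with defined genetic alterations, cln2 rad14.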

[5] = NCI Yeast Anticancer Drug Screen. Data for the bub3 strain (AID 167); conditions: S. cerevisiae bub3 mutant strain, hits give high values
In short: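 Screening used yeast with an engineered genetic alteration affecting cell cycle control. Compound-exposed cultures were compared with vehicle cultures, and reduced growth was taken as inhibition.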

[6] = NCI Yeast Anticancer Drug Screen. Data for the mlh1 rad18 strain (AID 175); conditions: S. cerevisiae mlh1 rad18 strain growth inhibition, hits give high values
In short: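 Cells of a genetically altered yeast strain, deficient in DNA damage repair, were treated with compound. Their growth was then compared with that of vehicle-treated cultures to give inhibition.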

[7] = at 5.0 µM (retest, dose inferred, filed as 0.5)
[8] = at 50.0 µM (retest, dose inferred, filed as 5.0)

`CSC(=S)n1nc(-c2ccccc2)c(N=Nc2ccc(Br)cc2)c1-c1ccccc1` showed a growth inhibition [1, 7] of 6%, a growth inhibition [1, 8] of 14% and a growth inhibition ([1]; at 50.0 µM) of 41%. For the same compound, the growth inhibition [2, 7] was 9%, the growth inhibition [2, 8] was 25% and the growth inhibition ([2]; at 50.0 µM) was 23.9%. The growth inhibition [3, 7] was 5%, the growth inhibition [3, 8] was 25% and the growth inhibition ([3]; at 50.0 µM) was 6.15%. The growth inhibition [4, 7] was 10%, the growth inhibition [4, 8] was 4% and the growth inhibition ([4]; at 50.0 µM) was 49.9%. For the same compound, the growth inhibition [5, 7] was 13%, the growth inhibition [5, 8] was 34% and the growth inhibition ([5]; at 50.0 µM) was 0.05%. For the same compound, the growth inhibition [6, 7] was 5%, the growth inhibition [6, 8] was 19% and the growth inhibition ([6]; at 50.0 µM) was -10.2%.
With `Cc1cc2c(C(C)C)c(O)c(O)c3coc(/c1=c1/c(C)cc4c(C(C)C)c(=O)c(=O)c5coc1c45)c32` the growth inhibition [1, 7] was -1%, the growth inhibition [1, 8] was 97% (active) and the growth inhibition ([1]; at 50.0 µM) was 98.9% (active). For the same compound, the growth inhibition [2, 7] was 23%, the growth inhibition [2, 8] was 99% (active) and the growth inhibition ([2]; at 50.0 µM) was 99.2% (active). The growth inhibition [3, 7] was 25%, the growth inhibition [3, 8] was 99% (active) and the growth inhibition ([3]; at 50.0 µM) was 99% (active). For the same compound, the growth inhibition [4, 7] was -25%, the growth inhibition [4, 8] was 98% (active) and the growth inhibition ([4]; at 50.0 µM) was 98.8% (active). The growth inhibition [5, 7] was -3%, the growth inhibition [5, 8] was 97% (active) and the growth inhibition ([5]; at 50.0 µM) was 98.5% (active). The growth inhibition [6, 7] was 29%, the growth inhibition [6, 8] was 98% (active) and the growth inhibition ([6]; at 50.0 µM) was 99.2% (active).
In the case of `CCN(CC)CCCNc1cccc2ccc(OC)nc12`, the growth inhibition [1, 7] is reported as 1%, the growth inhibition [1, 8] is reported as 50% and the growth inhibition ([1]; at 50.0 µM) is reported as 73.8% (active). The growth inhibition [2, 7] was 0%, the growth inhibition [2, 8] was 24% and the growth inhibition ([2]; at 50.0 µM) was 13%. For the same compound, the growth inhibition [3, 7] was -9%, the growth inhibition [3, 8] was 60% and the growth inhibition ([3]; at 50.0 µM) was 66%. The growth inhibition [4, 7] was -1%, the growth inhibition [4, 8] was 33% and the growth inhibition ([4]; at 50.0 µM) was 32.7%. The growth inhibition [5, 7] was 2%, the growth inhibition [5, 8] was 40% and the growth inhibition ([5]; at 50.0 µM) was 51.8%. The growth inhibition [6, 7] was 4%, the growth inhibition [6, 8] was 28% and the growth inhibition ([6]; at 50.0 µM) was 53.5%.
With `S=C(N/N=C(/c1ccccc1)c1ccccn1)Nc1ccccc1` the growth inhibition [1, 7] was 2%, the growth inhibition [1, 8] was 90% (active) and the growth inhibition ([1]; at 50.0 µM) was 84.3% (active). The growth inhibition [2, 7] was 14%, the growth inhibition [2, 8] was 95% (active) and the growth inhibition ([2]; at 50.0 µM) was 73.5% (active). The growth inhibition [3, 7] was 20%, the growth inhibition [3, 8] was 95% (active) and the growth inhibition ([3]; at 50.0 µM) was 85.3% (active). The growth inhibition [4, 7] was -9%, the growth inhibition [4, 8] was 94% (active) and the growth inhibition ([4]; at 50.0 µM) was 60.4%. For the same compound, the growth inhibition [5, 7] was 2%, the growth inhibition [5, 8] was 93% (active) and the growth inhibition ([5]; at 50.0 µM) was 76.2% (active). For the same compound, the growth inhibition [6, 7] was 13%, the growth inhibition [6, 8] was 94% (active) and the growth inhibition ([6]; at 50.0 µM) was 90% (active).
For `CN(C)C(=S)N/N=C/c1ccccn1`, the growth inhibition [1, 7] was 94% (active), the growth inhibition [1, 8] was 98% (active) and the growth inhibition ([1]; at 50.0 µM) was 98.7% (active). For the same compound, the growth inhibition [2, 7] was 95% (active), the growth inhibition [2, 8] was 98% (active) and the growth inhibition ([2]; at 50.0 µM) was 98.9% (active). For the same compound, the growth inhibition [3, 7] was 95% (active), the growth inhibition [3, 8] was 99% (active) and the growth inhibition ([3]; at 50.0 µM) was 98.4% (active). For the same compound, the growth inhibition [4, 7] was 95% (active), the growth inhibition [4, 8] was 99% (active) and the growth inhibition ([4]; at 50.0 µM) was 98.3% (active). The growth inhibition [5, 7] was 95% (active), the growth inhibition [5, 8] was 97% (active) and the growth inhibition ([5]; at 50.0 µM) was 99% (active). For the same compound, the growth inhibition [6, 7] was 95% (active), the growth inhibition [6, 8] was 98% (active) and the growth inhibition ([6]; at 50.0 µM) was 98.8% (active).
`CCCC(/C=N/N=C(N)N)=N\N=C(N)N` gave a growth inhibition [1, 7] of -24%, a growth inhibition [1, 8] of -8% and a growth inhibition ([1]; at 50.0 µM) of -24.1%. It also gave a growth inhibition [2, 7] of -11%, a growth inhibition [2, 8] of 4% and a growth inhibition ([2]; at 50.0 µM) of -8.95%. For the same compound, the growth inhibition [3, 7] was -1%, the growth inhibition [3, 8] was -30% and the growth inhibition ([3]; at 50.0 µM) was -14.3%. For the same compound, the growth inhibition [4, 7] was 10%, the growth inhibition [4, 8] was 0% and the growth inhibition ([4]; at 50.0 µM) was -33.1%. The growth inhibition [5, 7] was -12%, the growth inhibition [5, 8] was -2% and the growth inhibition ([5]; at 50.0 µM) was -8.95%. The growth inhibition [6, 7] was 4%, the growth inhibition [6, 8] was -1% and the growth inhibition ([6]; at 50.0 µM) was -10.6%.
`S=c1[nH]nc(Nc2ccccc2Cl)s1` gave a growth inhibition [1, 7] of 17%, a growth inhibition [1, 8] of 3% and a growth inhibition ([1]; at 50.0 µM) of 57.5%. It also gave a growth inhibition [2, 7] of -21%, a growth inhibition [2, 8] of -8% and a growth inhibition ([2]; at 50.0 µM) of 32.4%. The growth inhibition [3, 7] was -4%, the growth inhibition [3, 8] was 15% and the growth inhibition ([3]; at 50.0 µM) was 79.8% (active). It also gave a growth inhibition [4, 7] of 23%, a growth inhibition [4, 8] of 22% and a growth inhibition ([4]; at 50.0 µM) of 43.2%. The growth inhibition [5, 7] was 1%, the growth inhibition [5, 8] was 19% and the growth inhibition ([5]; at 50.0 µM) was 57%. The growth inhibition [6, 7] was -7%, the growth inhibition [6, 8] was -8% and the growth inhibition ([6]; at 50.0 µM) was 47.9%.
For `CC1CCC(C(C)C2C(O)CC3C4CCC5CC(O)CCC5(C)C4CCC32C)NC1` (stereo not given), the growth inhibition [1, 7] was 3%, the growth inhibition [1, 8] was 98% (active) and the growth inhibition ([1]; at 50.0 µM) was 91.8% (active). For the same compound, the growth inhibition [2, 7] was 1%, the growth inhibition [2, 8] was 96% (active) and the growth inhibition ([2]; at 50.0 µM) was 82.2% (active). For the same compound, the growth inhibition [3, 7] was 6%, the growth inhibition [3, 8] was 97% (active) and the growth inhibition ([3]; at 50.0 µM) was 93.2% (active). The growth inhibition [4, 7] was -4%, the growth inhibition [4, 8] was 96% (active) and the growth inhibition ([4]; at 50.0 µM) was 90% (active). The growth inhibition [5, 7] was 2%, the growth inhibition [5, 8] was 95% (active) and the growth inhibition ([5]; at 50.0 µM) was 90% (active). The growth inhibition [6, 7] was 4%, the growth inhibition [6, 8] was 97% (active) and the growth inhibition ([6]; at 50.0 µM) was 92.9% (active).
In the case of `O=C1CSC(c2ccc(Cl)cc2)N1c1ccc(-c2ccc(-n3c(-c4ccccc4)nc4ccccc4c3=O)cc2)cc1` (stereo not given), the growth inhibition [1, 7] is reported as -6%, the growth inhibition [1, 8] is reported as 84% (active) and the growth inhibition ([1]; at 50.0 µM) is reported as 69.4%. For the same compound, the growth inhibition [2, 7] was 2%, the growth inhibition [2, 8] was 63% and the growth inhibition ([2]; at 50.0 µM) was 47.2%. The growth inhibition [3, 7] was 9%, the growth inhibition [3, 8] was 65% and the growth inhibition ([3]; at 50.0 µM) was 84.2% (active). For the same compound, the growth inhibition [4, 7] was -11%, the growth inhibition [4, 8] was 50% and the growth inhibition ([4]; at 50.0 µM) was 26.9%. The growth inhibition [5, 7] was -4%, the growth inhibition [5, 8] was 95% (active) and the growth inhibition ([5]; at 50.0 µM) was 84.8% (active). The growth inhibition [6, 7] was -10%, the growth inhibition [6, 8] was 94% (active) and the growth inhibition ([6]; at 50.0 µM) was 87.5% (active).
For `O=c1[nH]c2c([N+](=O)[O-])cc(Cl)cc2nc1/C=C(\O)c1cccc2ccccc12`, the growth inhibition [1, 7] was 0%, the growth inhibition [1, 8] was 86% (active) and the growth inhibition ([1]; at 50.0 µM) was 77% (active). The growth inhibition [2, 7] was 10%, the growth inhibition [2, 8] was 75% (active) and the growth inhibition ([2]; at 50.0 µM) was 62.2%. The growth inhibition [3, 7] was -10%, the growth inhibition [3, 8] was 81% (active) and the growth inhibition ([3]; at 50.0 µM) was 89.5% (active). For the same compound, the growth inhibition [4, 7] was -1%, the growth inhibition [4, 8] was 87% (active) and the growth inhibition ([4]; at 50.0 µM) was 82.4% (active). For the same compound, the growth inhibition [5, 7] was -3%, the growth inhibition [5, 8] was 88% (active) and the growth inhibition ([5]; at 50.0 µM) was 71.5% (active). For the same compound, the growth inhibition [6, 7] was -7%, the growth inhibition [6, 8] was 85% (active) and the growth inhibition ([6]; at 50.0 µM) was 72.2% (active).
